Source: PubChem BioAssay
HTR5A ag ctr – HTR5A agonists in luminescence cell assay, primary screen, counter-screen for OPRM1-OPRD1 heterodimer agonist project, full-deck HTS. cell-based. 5-hydroxytryptamine receptor 5A (Homo sapiens), P47898. hit rate 0.61% among 340,000. activation, % at 9.3 µM; in the data active = activation mostly above about 9.5%, no sharp cut-off; inactive = mostly below about 7.6%;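 also: 0% = cells with vehicle only and 100% = reference agonist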
Target sequence (P47898 whole entry, looked up): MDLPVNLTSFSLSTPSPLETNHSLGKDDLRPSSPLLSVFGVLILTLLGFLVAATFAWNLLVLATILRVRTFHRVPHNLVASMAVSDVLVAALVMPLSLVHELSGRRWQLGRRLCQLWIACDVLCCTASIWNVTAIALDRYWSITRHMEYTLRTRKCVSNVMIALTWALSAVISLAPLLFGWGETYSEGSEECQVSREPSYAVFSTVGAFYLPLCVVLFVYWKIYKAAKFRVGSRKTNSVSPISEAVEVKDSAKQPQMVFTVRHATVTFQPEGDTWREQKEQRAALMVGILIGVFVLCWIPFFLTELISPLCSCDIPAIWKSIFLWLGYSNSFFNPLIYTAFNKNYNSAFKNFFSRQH
OPRM1-OPRD1 ag – agonists of OPRM1-OPRD1 heterodimerization, primary screen, cell-based, luminescence. cells. activation, % at 9.3 µM. hit rate 0.3% among 340,000. AID 504326, 2011; in the data active = activation above about 18%;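 also: 0% = vehicle-treated cells and 100% = reference agonist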
MOR-DOR inv ag – inverse agonists of MOR-DOR heterodimerization, primary screen, cell-based, luminescence. Mu-type opioid receptor (Homo sapiens) + Delta-type opioid receptor (Homo sapiens), …. cell-based MOR-DOR heterodimer luminescence, inverse agonism. inhibition, % at 9.3 µM. hit rate 0.21% among 340,000. AID 504357, 2011; in the data active = inhibition above about 22%, passing the limit was not always enough;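 also: 0% = cells with DMSO and 100% = wells without cells with DMSO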
CR mimetic SO – reduction of superoxide in aged yeast, primary screen, HTS. S. cerevisiae aged cells, superoxide DHE fluorescence; active compounds read low. superoxide response (% of plate mean), % at 10 µM. hit rate 0.18% among 330,000. AID 2690, 2010;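 active = superoxide response under a set limit, about three screen SD below normal, cut at about 65% in these data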;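 also: yeast aged for seven days with compound at 30 °C before DHE staining; 100% = average MFI of all compound-treated wells on the plate with controls excluded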
PvdQ inh – P. aeruginosa PvdQ acylase inhibitors, primary screen, biochemical, fluorescence, plate reader and imaging, single point. hit rate 0.063% among 340,000. AID 488965, 2010. inhibition, % at 10 µM. purified PvdQ acylase; in the data active = inhibition above about 30%, passing the limit was not always enough;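 also: 0% = vehicle neutral wells and 100% = reference inhibitor wells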
HTR5A inv ctr – HTR5A inverse agonists in luminescence cell assay, primary screen, counter-screen for OPRM1-OPRD1 heterodimer inverse agonist project, full-deck HTS; 5-hydroxytryptamine receptor 5A (Homo sapiens), P47898; HTR5A cell line, inverse agonism; inhibition, % at 9.3 µM; hit rate 0.083% among 340,000; AID 504634, 2011; in the data active = inhibition mostly above about 23%, no sharp cut-off; inactive = mostly below about 18%;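 also: 0% = cells with DMSO and 100% = no-cell wells with DMSO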
Superoxide pick – superoxide lowering in aged yeast cells, confirmation, cherry picked compounds; S. cerevisiae aging, superoxide DHE fluorescence; active compounds read low; hit rate 1% among 850; shares compounds with CR mimetic SO; superoxide response (% of plate), % at 10 µM;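 active = superoxide signal below 65% of the plate average of sample wells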;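 also: cells aged with compound for 7 days at 30 degrees C before staining; 100% equals mean DHE fluorescence of all compound wells on the plate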
DHE counter – DHE quenching or ROS scavenging interference in aged yeast, artefact control for yeast caloric restriction mimetic project, S. cerevisiae BY4741, flow cytometry; shares compounds with CR mimetic SO; DHE fluorescence; active compounds read low; fluorescence response, % at 10 µM; 850 tested, under 10 active; AID 435000, 2010;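 active = fluorescence response below 15%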;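 also: percent of the mean fluorescence averaged over all compound wells on the plate; lower means stronger quenching of DHE signal or ROS scavenging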
* marks the source's active call; other numbers are inactive results; . = no result shown. Shown are actives, neighbours in structure and some others; about 1.3% of the full set was active somewhere.

SMILES	HTR5A ag ctr	OPRM1-OPRD1 ag	MOR-DOR inv ag	CR mimetic SO	PvdQ inh	HTR5A inv ctr	Superoxide pick	DHE counter
O=c1cc(C(F)(F)F)[nH]c(=S)n1-c1ccccc1	-3	-2	8	109	-10	10	.	.
CC1CCN(C(=O)CN(c2ccc3c(c2)OCCO3)S(=O)(=O)c2ccccc2)CC1	2	1	-5	92	-13	-5	.	.
O=C(Nc1ccc2nc3ccccc3nc2c1)c1ccc(Br)cc1	3	2	-12	99	-7	-12	93	113
O=C(CSc1nccc(-c2cccs2)n1)Nc1ccc(Cl)cc1	1	-3	14	91	-17	-38	.	.
COC(=O)c1cccc(NC(=O)c2ccc3c(c2)C(=O)N(Cc2cccnc2)C3=O)c1C	4	-3	14	97	-6	5	.	.
COc1cc2c(cc1OC)CN(C(=O)Nc1ccccc1Cl)CC2	-1	-2	10	115	-8	-2	.	.
CCC(=Nc1ccccc1OC)C1=C(O)CC(c2ccccc2)CC1=O (stereo unspecified)	0	-1	7	67	-7	0	.	.
COc1ccc([C@H]2Cc3cc(O)cc(O)c3C(=O)O2)cc1O	10	2	-9	96	2	-1	.	.
CCC(CO)NCc1ccc2c(c1)n(C)c(=O)n2C (stereo unspecified)	-1	-2	12	61*	6	-16	121	120
COc1cccc(-c2nnc(SCC(=O)N(C(C)C)C(C)C)o2)c1	2	-1	6	110	-10	-4	.	.
CSc1ccc(Cl)c(C(=O)N2CCN(c3ncccn3)CC2)c1	-3	0	0	108	11	8	.	.
Cn1cnc(S(=O)(=O)Nc2ccc(OC(F)F)cc2)c1	-5	-1	8	99	-5	2	.	.
CC(=O)[C@@]1(O)CCC2C3CC[C@H]4C[C@@H](O)CC[C@]4(C)C3CC[C@@]21C (stereo partly specified)	-1	-2	9	105	-30	3	104	103
N#Cc1ccc(Nc2ccccc2)c(N)c1	-3	3	-15	61*	-1	8	93	107
CCCc1c(NC(=O)Nc2ccc(F)cc2)cnn1-c1ccccc1	-2	-2	11	61*	-6	-17	120	108
Cc1cccc(NS(=O)(=O)c2cc(C(=O)N3CCN(C)CC3)ccc2C)c1	2	-2	10	64*	-11	4	110	104
O=[N+]([O-])c1cc([N+](=O)[O-])c2cc3ccccc3nc2c1	3	4	-20	103	-5	-10	.	.
CCOc1ncnc2c1oc1nc(CC(C)C)c3c(c12)CC(C)(C)OC3	-1	-1	7	83	-19	-11	.	.
CC(C)c1ccc(NC2CCCN(C(=O)c3ccoc3)C2)cc1 (stereo unspecified)	0	0	3	95	5	6	.	.
CCN(C(=O)CN1C(=O)NC(c2ccccc2)(c2ccc(C)c(C)c2)C1=O)C1CCCCC1 (stereo unspecified)	-3	4	-15	86	-6	9	.	.
COc1cc(OC)cc(-c2nnc(SCC(=O)N(C(C)C)C(C)C)o2)c1	4	1	-6	85	-8	21	102	92
O=C(O)[C@H]1CCCC[C@H]1C(=O)NCCc1ccccc1	2	-1	8	103	-4	-11	.	.
CCCOC(=O)CSc1nnc(-c2ccc(Cl)cc2Cl)o1	-7	6	-33	99	4	1	101	88
